# Assay results: PubChem BioAssay (NCATS)
# Results filed as inconclusive are left out. The source made the active and inactive calls. The call rests on the fitted dose curve; in most records, active means well fitted cell-killing curve with a large enough effect; inconclusive means small, poorly fitted or top-dose-only effect; inactive means flat fitted curve, though single readings scatter.
# Test: Quantitative highthroughput screen to assess conditional lethalithy of P12 Ichikawa cells grown in RPMI1640 with dialyzed fetal bovine serum (RPMI+ds) (AID 1963880); further: nearly all actives have a fitted effect of over 35% in size
# Settings: ATP luminescence, 48 h; Potency: P12-Ichikawa viability; series mostly up to 45.8 µM; viability: at the top concentration
# Source text: Assay Provider: Jason Cantor Ph.D.
# Department of Biochemistry
# University of Wisconsin-Madison, Madison, WI, USA
# Chemical screening studies have identified drug sensitivities across hundreds of cancer cell lines but most putative therapeutics fail to translate. Discovery and development of drug candidates in models that more accurately reflect nutrient levels in human blood is a major challenge. Here we performed high-throughput screens in conventional versus Human Plasma-Like Medium (HPLM) to identify compounds that were "missed" when screening using the artificial culture condition. Sets of conditional anticancer compounds spanned phases of clinical development and included non-oncology drugs were assessed. […] We also traced conditional phenotypes for several chemotherapeutics to availability of HPLM-specific metabolites and confirmed others for compounds whose reported targets are encoded by nonessential genes. Our findings establish generalizable strategies for exploiting conditional lethality in HPLM to reveal therapeutic candidates and mechanisms of action in cancer cells.
# Described herein are the results of each viability screens against three cell lines: NOMO1 (an acute myeloid leukemia cell line); P12-Ichikawa (a T-cell acute lymphoblastic leukemia); and SEM (a B-cell ALL). Each assay was screened using 3 different cell culture media: homemade human plasma-Like medium with 10% dialyzed fetal bovine serum (HPLM+ds); RPMI1640 with 10% untreated FBS and 5mM glucose (RPMI+s); and RPMI1640 with 10% dialyzed fetal bovine serum and 5 mM glucose (RPMI+ds).
# PROTOCOL TABLE (as described by Inglese J, Shamu CE and Guy RK. 2007)
# SEQUENCE No. (e.g., 1, 2, 3, etc.); […] (e.g., Cells, Incubation, Reagent, etc.); VALUE and DESCRIPTION.
# 1; Cells; 5 uL; white, solid bottom 1536-well Greiner assay plate.
# 2; Compounds; 23 nL; Kalypsis pin tool (Wako USA) equipped with a 1536-well pin head to transfer to the assay plates.
# 3; Incubation; 48 hours; 37C incubation.
# 4; Reagent; 3 uL; CellTiter Glo (Promega).
# 5; Incubation; 5 min, room temperature
# 6; Detection; Luminescence, Viewlux PerkinElmer.
# NOTES (numbers refer to Sequence numbers above)
# 1. Briefly, 5 ul of cell reagent was dispensed using a Multidrop Combi Dispenser. The NOMO1 and SEM cells were plated at 500 cells/well and the P12-Ichikawa line at 1000 cells/well.
# 2. After seeding the cells, 23 nL of MIPE 4.1 library compounds (in DMSO) were added to each plate using a Kalypsys 1536 Pintool dispenser. Bortezomib at final concentration of […] and DMSO were added to each plate as positive and negative controls respectively. For each screen, MIPE 4.1 compounds were added over an eleven-point concentration range […] in 3-fold dilutions.
# 3. Each plate was covered with a stainless steel gasketed lid to prevent evaporation and incubated for 48 hour at 37C, 95% relative humidity, and 5% CO2.
# 4-5. Three microliter CellTilter-GloTM luminescent substrate mix (Promega) reagent was added to the assay plate and incubated at room temperature for 5 min.
# 6. The luminescence signal was measured using a ViewLux (PerkinElmer) multiplate reader with a 2 second exposure time per plate. Data for each compound were normalized as percent viability such that measurements for DMSO and the empty well controls in each plate were defined as 100% and 0%, respectively.
# Potency means the concentration at half of the fitted maximal effect.
Structure (SMILES),viability,Potency
CC(C)c1cccc(C(C)C)c1O,102% (inactive),
CC(=CCCC1=CCC(C2=CC(=O)OC2O)OC1O)CCC1=C(C)CCCC1(C)C (stereo not given),95.8% (inactive),
C[C@](O)(CS(=O)(=O)c1ccc(F)cc1)C(=O)Nc1ccc(C#N)c(C(F)(F)F)c1,86.7% (inactive),
COC1(CS(=O)c2ccccc2)CCN(CCc2c[nH]c3ccc(F)cc23)CC1 (stereo not given),87.5% (inactive),
CN(C)[C@@H]1C(=O)C(C(N)=O)=C(O)[C@@]2(O)C(=O)C3=C(O)c4c(O)cccc4[C@@](C)(O)[C@H]3[C@H](O)[C@@H]12,105% (inactive),
C=C[C@@H]1CN2CCC1C[C@@H]2[C@@H](O)c1ccnc2ccccc12 (stereo not given in full),86.1% (inactive),
COC[C@H]1OC(=O)c2coc3c2[C@@]1(C)C1=C(C3=O)C2CCC(=O)[C@@]2(C)C[C@H]1OC(C)=O (stereo not given in full),83% (inactive),
COc1cccc2c1[C@]13CCN(CC4CC4)[C@H](C2)[C@]1(OC)CCC(=O)C3,95.8% (inactive),
NC1=NC(=O)N2CC12 (stereo not given),,6.62 µM (active)
CC(=O)OCC1=C(C(=O)O)N2C(=O)[C@@H](N)[C@@H]2SC1,,2.35 µM (active)
CC[C@@H](C(N)=O)N1CCCC1=O,95.5% (inactive),
COc1cc2cc(c1Cl)N(C)C(=O)C[C@H](OC(=O)C(C)C)[C@]1(C)O[C@H]1[C@H](C)[C@@H]1C[C@@](O)(NC(=O)O1)[C@H](OC)C=CC=C(C)C2,2.15% (inactive),
CCc1c(C(=O)C(N)=O)c2c(OCC(=O)O)cccc2n1Cc1ccccc1,96.8% (inactive),
Cc1sc2c(c1C)C(c1ccc(Cl)cc1)=N[C@@H](CC(=O)OC(C)(C)C)c1nnc(C)n1-2,,2.64 µM (active)
CC(C)[C@]12O[C@@H]1[C@@H]1O[C@]13[C@]1(O[C@H]1C[C@@H]1C4=C(CC[C@@]13C)C(=O)OC4)[C@H]2O,,0.0012 µM (active)
O=C1CC[C@@]2(O)[C@H]3Cc4ccc(O)c5c4[C@@]2(CCN3CC2CC2)[C@H]1O5,95.8% (inactive),
O=C(NCC1CCOCC1)c1cnc(Nc2ccc(Cl)cc2Cl)nc1C(F)(F)F,99.5% (inactive),
O=C1CCC[C@@H]2[C@H]3CCCN4CCC[C@@H](CN12)[C@@H]34,95.5% (inactive),
C#C[C@]1(O)C=C[C@@H]2[C@@H]3CCC4=CC(=O)CC[C@@H]4[C@H]3CC[C@@]21CC,99% (inactive),
CNCC(O)c1ccc(O)cc1 (stereo not given),97.4% (inactive),

Structure (SMILES),viability,Potency
CC(O)=C(C#N)C(=O)Nc1cc(Br)ccc1Br,106% (inactive),
Clc1ccccc1C(c1ccccc1)(c1ccccc1)n1cccn1,100% (inactive),
CC(=O)Nc1ccc(OC[C@](C)(O)C(=O)Nc2ccc([N+](=O)[O-])c(C(F)(F)F)c2)cc1,101% (inactive),
COc1ccc(C(=O)c2c(C)n(CCN3CCOCC3)c3ccccc23)cc1,111% (inactive),
O=c1[nH]c2ccc(Cl)cc2c(N[C@@H]2CN3CCC2CC3)c1-c1nc2ccccc2[nH]1,,0.372 µM (active)
C#CCN(C)[C@H](C)Cc1ccccc1,96.9% (inactive),
CN1C(=O)CCS(=O)(=O)C1c1ccc(Cl)cc1 (stereo not given),91.2% (inactive),
CCC1(c2ccc(N)cc2)CCC(=O)NC1=O (stereo not given),94.6% (inactive),
CCN1C[C@]2(OC(=O)c3ccccc3NC(C)=O)CC[C@H](OC)[C@@]34[C@H]5CC6[C@@H](OC)C[C@](O)(C(C[C@@H]23)[C@@H]14)[C@@]5(O)[C@@H]6OC,94.8% (inactive),
CC(C)(C)[C@]1(O)C[C@@H]2OC(=O)C[C@@]23C(=O)O[C@@H]2OC(=O)[C@H](O)C213 (stereo not given in full),99.7% (inactive),
O=P1(NCCCl)OCCCN1CCCl (stereo not given),95.6% (inactive),
CC1=C(O)C(=O)C=C2C1=CC=C1[C@@]2(C)CC[C@@]2(C)[C@@H]3C[C@](C)(C(=O)O)CC[C@]3(C)CC[C@]12C,,2.64 µM (active)
O=C(Oc1ccc([N+](=O)[O-])cc1)N1CCC(C(O)(c2ccc3c(c2)OCO3)c2ccc3c(c2)OCO3)CC1,99.9% (inactive),
COc1ccc(C(CN(C)C)C2(O)CCCCC2)cc1 (stereo not given),99.4% (inactive),
Cc1ccccc1-n1c(Cn2ncc3c(N)ncnc32)nc2cccc(C)c2c1=O,,3.32 µM (active)
Cc1[nH]nc2ccc(-c3cncc(OC[C@@H](N)Cc4c[nH]c5ccccc45)c3)cc12,,1.05 µM (active)
CN(C)[C@@H]1C(=O)C(C(N)=O)=C(O)[C@@]2(O)C(=O)C3=C(O)c4c(O)cccc4[C@@](C)(O)[C@H]3C[C@@H]12,95% (inactive),
C[C@]12CC[C@H]3[C@@H](CCC4=CC(=O)CC[C@@]43C)[C@H]1CC[C@H]2OC(=O)CCC1CCCC1,94% (inactive),
COc1ccc(CC2NCCc3cc(OC)c(OC)cc32)cc1OC (stereo not given),90% (inactive),
C[C@]12Cc3cn[nH]c3C[C@@H]1CC[C@@H]1[C@H]2CC[C@@]2(C)[C@H]1CC[C@]2(C)O,96.9% (inactive),
